Test results reported in PubChem BioAssay (NCI).
The panel holds about 83,000 compounds, 20% with a hit somewhere; the sample as a whole holds those more often.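 Note: values are percent growth. 100 is the growth of untreated cells, values between 100 and 0 indicate rising inhibition; between -100 and 0 indicates cell death.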 Calls of active or inactive are those of the source.

test system: SNB-19 CNS; test: NCI-60 one-dose screen, 48 h (100 = growth as untreated, 0 = no growth, -100 = all killed); conditions: 1 µM
Procedure: Growth inhibition of the SNB-19 human tumor cell line is measured as a screen for anti-cancer activity. Cells are grown in 96 well plates and exposed to the test compound for 48 hours. Compounds are tested at a single concentration, which is 10^-5 M for most compounds. The reported endpoint is percent growth (GI% or GIPRCNT), where numbers from 0 - 100% represent growth inhibition, and numbers from -100% - 0 represent cell death. For example, a value of 40 represents 60% growth inhibition. A value of 0 means no net growth occurred over the course of the experiment. A value of -40 indicates 40% of cells at the beginning of the experiment died by the end of the experiment. A value of -100 means all cells are dead at the end of the experiment.
NCI-60 Human Tumor Cell Lines Screen was performed using the standard one-dose NCI protocol, which is described in more detail at https://dtp.cancer.gov/discovery_development/nci-60/default.htm.
Compounds with GIPRCNT values below 10 were considered active. Activity score was based on GIPRCNT using the following formula: […]
Score is 0 for GIPRCNT values of 100 or above, 50 for GIPRCNT values of 0, and 100 for GIPRCNT values of -100.

Row | Compound | growth
1 | CC/C(=C(\c1ccc(O)cc1)c1ccc(OCCN(C)C(=O)COCCNC(=O)Cc2ccc3c(c2)CN([C@@H]2CCC(=O)NC2=O)C3=O)cc1)c1ccccc1 | 64.8% (inactive)

same assay, conditions: 10 µM

Row | Compound | growth
2 | CC/C(=C(\c1ccc(O)cc1)c1ccc(OCCN(C)C(=O)COCCNC(=O)Cc2ccc3c(c2)CN([C@@H]2CCC(=O)NC2=O)C3=O)cc1)c1ccccc1 | 49.8% (inactive)

same assay, conditions: 10 µM unless noted

Row | Compound | growth
3 | Cc1cnc2ccc(Oc3ccccc3-c3ccccc3)nn12 | 99.7% (inactive)
4 | N#CC1=C(c2ccco2)Nc2c(c(-c3ccccc3)nn2-c2ccccc2)C12C(=O)Nc1ccc(Cl)cc12 (stereo not given) | 3.22% (active)
5 | CCCCNc1ccc2c3c(cccc13)C(=O)N(NCC(O)COc1ccc3c(C)cc(=O)oc3c1)C2=O (stereo not given) | 83.9% (inactive)
6 | Cn1ncc2c(N)nc(Oc3ccccc3-c3ccccc3)nc21 | 33.8% (inactive)
7 | N#CC1=C(c2cccs2)Nc2c(c(-c3ccccc3)nn2-c2ccccc2)C12C(=O)Nc1ccc(Cl)cc12 (stereo not given) | 13.4% (inactive)
8 | COC(=O)CSC1=C(C)C(=O)C(OC)=C(OC)C1=O | 90.3% (inactive)
9 | COc1ccc(C2=NN(C(=O)[C@H]3[C@@H](c4ccco4)c4sc(=O)[nH]c4S[C@@H]3C)C(c3ccc4ccccc4c3)C2)cc1 (stereo not given in full) | 39.8% (inactive)
10 | Cc1ccc(C2CC(c3ccc(S(=O)(=O)NCCNc4nc(N(C)C)nc(N5CCOCC5)n4)cc3)=Nc3c(N)nc(N)nc3N2)cc1 (stereo not given) | 57.3% (inactive)
11 | S=C(NCCc1ccccc1)Nc1ccc(OCc2nc3ccc(Cl)cc3[nH]2)cc1 | 46.7% (inactive)
12 | O=C(N=Nc1c(O)[nH]c2ccc(Br)cc12)c1ccc2nc(-c3ccc(Cl)cc3)[nH]c2c1 | -27.2% (active)
13 | O=C(CSc1nnc(-c2ccc(-c3nc4ccccc4[nH]3)cc2)o1)Nc1ccc(Cl)cc1 | -37.3% (active)
14 | CC[C@]12C=CCN3CC[C@@]4(c5ccc(OC)cc5N(C)[C@H]4[C@@](O)(C(=O)OC)[C@@H]1OC(=O)CCCC[P+](c1ccc(F)cc1)(c1ccc(F)cc1)c1ccc(F)cc1)[C@@H]32 | 6.61% (active)
15 | O=C1Nc2ccccc2/C1=C/C(=O)c1cc2ccccc2oc1=O | 101% (inactive)
16 | Cc1ccc(S(=O)(=O)Nc2ccc(-c3ccc4c(c3)NC(=O)/C4=C\c3ccc[nH]3)cc2)cc1 | 95.1% (inactive)
17 | FC(F)(F)c1cc2c(Cl)ncnc2n1CCN1CCCCC1 | -35.3% (active)
18 | COc1ccc(NC(=O)Cn2c(/C=C/c3ccc([N+](=O)[O-])cc3)nc3ccccc3c2=O)cc1 | 32.2% (inactive)
19 | COc1ccc(-c2cc(C(=O)Oc3ccc(C=O)cc3OC)nn2-c2ccc(S(C)(=O)=O)cc2)cc1 | 94.5% (inactive)
20 | CCCCCCCCc1ccc(C(=O)Nc2ccc(C)cc2C(=O)O)cc1 | 67.5% (inactive)
21 | Cc1ccc(O)cc1Nc1nc(SCCN2CCOCC2)nc2c1cnn2CC(Cl)c1ccc(Br)cc1 (stereo not given) | 20.6% (inactive)

Row | Compound | growth
22 | CNc1nc2ccccc2n2c(-c3ccc(O)c(O)c3)cnc12 | 27.5% (inactive)
23 | O=C1Nc2ccc(F)cc2/C1=C/C(=O)c1cc2ccccc2oc1=O | 100% (inactive)
24 | CC(C)C[C@H](NC(=O)CNC(=O)C[C@H]1O[C@@H]2OC3(C)CC[C@H]4[C@H](C)CC[C@@H]([C@H]1C)[C@@]24O3)B(O)O | 28.2% (inactive)
25 | O=C(Nc1ccc(Br)cc1)Nc1ccc(-c2ccc3c(c2)NC(=O)/C3=C\c2ccc[nH]2)cc1 | 75.2% (inactive)
26 | Cc1cc(C(NC(=O)CCCCCNc2cccc3c2C(=O)N(C2CCC(=O)CC2=O)C3=O)c2cccc(N(C)C)c2)c(O)c2ncccc12 (stereo not given) | 10.1% (inactive)
27 | Cc1nc(N)ncc1-c1ccc2ncnc(N3CCc4cc(F)c(Cl)cc43)c2c1 | 68.3% (inactive)
28 | CCCCCCCCCc1ccc(C(=O)Nc2cc(C)ccc2C(=O)OC)cc1 | 106% (inactive)
29 | COc1ccc2[nH]cc(-c3cc(N)n4nc(-c5c[nH]c6ccccc56)cc4n3)c2c1 | 13.9% (inactive)
30 | Cn1cc(-c2cc3nc(-c4cn(C)c5ncc(Br)cc45)cc(N)n3n2)c2cc(F)ccc21 | 58.3% (inactive)
31 | Nc1nn2c(-c3cc4cc(Br)ccc4oc3=O)ccnc2c1N=Nc1ccccc1 | -54.5% (active)
32 | COc1cc(C=O)ccc1OC(=O)c1cc(-c2ccc(C)cc2)n(-c2ccc(S(C)(=O)=O)cc2)n1 | 90.3% (inactive)
33 | COc1ccc(-c2cc(C)nc3[nH]c(=O)sc23)cc1 | 53.6% (inactive)
34 | O=C(N=Nc1c(O)[nH]c2ccc(Cl)cc12)c1ccc2nc(-c3ccc(Cl)cc3)[nH]c2c1 | -52.2% (active)
35 | CCCCN1C(=O)/C(=C\C(=O)c2cc3ccccc3oc2=O)c2ccccc21 | 91.3% (inactive)
36 | COc1ccc(-c2cc(C(=O)N=Nc3c(O)[nH]c4ccc(Cl)cc34)c3ccccc3n2)cc1 | 23.5% (inactive)
37 | O=C(CSc1nc2sc3c(c2c(=O)n1-c1ccc(Cl)cc1)CCCC3)NNC(=O)c1ccc(Br)cc1 | 24.8% (inactive)
38 | O=c1[nH]c2ccccc2cc1COc1ccc(Nc2nccc(-c3ccc(Cl)cc3)n2)cc1 | 93.4% (inactive)
39 | COc1cc(/C=C/C(=O)c2cnn(-c3cc(=O)[nH]c4ccc(C)cc34)c2C)cc(OC)c1OC | 18.7% (inactive)
40 | CCCCCCCCc1ccc(C(=O)Nc2ccc(C)c(OP(=O)(O)O)c2)cc1 | 91% (inactive)
